About 79,000 compounds went through this panel and 15% of them were active in at least one assay; those are over-represented in the sample as a whole. Values without a mark were called inactive. Calls of active or inactive are those of the source. No stated cut-off is given here; in the data, active means growth inhibition above about 70%; inactive means the rest.
Test: NCI Yeast Anticancer Drug Screen. Data for the sgs1 mgt1 strain (AID 161);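 further: 0% = growth of cultures given vehicle only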
Conditions: S. cerevisiae sgs1 mgt1 strain, at 50.0 µM, hits give high values
Outline: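 Yeast cells carrying a defined DNA-repair defect were exposed to test compounds. Growth inhibition was measured relative to vehicle-treated controls.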

Row | Structure (SMILES) | growth inhibition
1 | COc1cc(C(=O)C/C(CCC(=O)Nc2ccc(Cl)cc2Cl)=N/NC(=O)C(N)=O)ccc1O | -34.8%
2 | CC(CO)N1CCCCCC1 (stereo not drawn) | 5.9%
3 | CCC(COCC(CC)C(=O)O)C(=O)O (stereo not drawn) | 18.6%
4 | CCOC(=O)c1c(C)[nH]c(=S)c(C#N)c1-c1ccc(Cl)cc1 | 34.4%
5 | CCSc1ccc(N=[N+]([O-])c2ccc(SCC)c(Cl)c2)cc1Cl | 1.65%
6 | COc1ccc(Oc2nc(=O)n3ccccc3n2)cc1 | -14.6%
7 | Nc1[nH]c(=S)nc2snnc12 | 9.4%
8 | O=C1CS(=O)(=O)CN1c1ccc(Cl)c(Cl)c1 | -7.65%
9 | CC(C)OP(=O)(OC(C)C)c1ccc2c(c1)OCCOCCOCCOCCO2 | 9.2%
10 | O=C1c2ccsc2C(=O)c2sc(CO)cc21 | 91% (active)
11 | C=C(C)[C@@H]1CC=C(CO)CC1 | 0.45%
12 | CN(C=O)C(C(=O)Nc1cccc2c(OC(=O)C(N(C)C=O)(N(C)C=O)N(C)C=O)c(N=Nc3ccc(S(=O)(=O)Nc4nccs4)cc3)cc(N=Nc3ccc(S(=O)(=O)Nc4nccs4)cc3)c12)(N(C)C=O)N(C)C=O (tested in a mixture with another compound) | -6.25%
13 | O=[N+]([O-])c1cccc(C=NC23CC4CC(CC(C4)C2)C3)c1 | -29.6%
14 | FC(F)(F)c1nc(Nc2ccccc2)c2[nH]cnc2n1 | 2.45%
15 | CC(=O)Cc1nc(N)nc(Nc2ccc(Cl)c(Cl)c2)n1 | -10.1%
16 | CN(C)S(=O)(=O)c1ccc(NC(=O)OC(C)(c2ccccc2)C2CCCCC2)cc1 (stereo not drawn) | 4.05%
17 | O=C(Nc1ccccc1)Sc1nc2ccccc2s1 | 45.5%
18 | COc1ccc2cc(C(=O)c3ccccc3)c(=O)oc2c1 | 18.8%
19 | CCCCCP(=O)(CCC(C)C)CC(C)C (stereo not drawn) | 20.7%

Row | Structure (SMILES) | growth inhibition
20 | CCOC(=O)c1cc2c([N+](=O)[O-])cccc2[nH]1 | -2.2%
21 | N#CC(c1ccccc1)C1CCN(Cc2ccccc2)CC1 (stereo not drawn) | 48.1%
22 | Cc1ccc(NC(=O)c2ccc(Cl)cc2)cc1 | 8.85%
23 | OC1CNC(=S)NC1 | -12.6%
24 | O=C(NCCN1CCOCC1)c1ccc(I)cc1 | 45%
25 | CCCCCCCCC(=O)O (tested in a mixture with another compound) | 9.95%
26 | CCCCCNC(=O)C(C)O (stereo not drawn) | -9.7%
27 | CC(C)=C1CCC(CN2CCOCC2)C1=O (stereo not drawn) | 23.1%
28 | CC[N+](CC)(CC)Cc1cc2ccccc2n1C(=O)OC | -25.8%
29 | O=C(O)C1C2C=CC(O2)C1C(=O)NCc1ccncc1 (stereo not drawn) | -7.8%
30 | N#CC1(c2nc3ccccc3o2)C(=O)C(=O)N(C2C3CC4CC(C3)CC2C4)C(=O)C1=O (stereo not drawn) | -39.1%
31 | c1ccc2c(c1)ccc1c2ccc2c1cc1ccccn12 | -13.2%
32 | NC(=O)N/N=C/c1cccc2ccccc12 | -8.8%
33 | O/N=C1/CCCCc2ccccc21 | -21.2%
34 | COC(=O)/C=C(/C(=O)OC)C1(C)c2cc(C(=O)OC)c(C(=O)OC)c(N)c2C(=N)N1c1ccccc1 (stereo not drawn) | 1%
35 | CN(C)CC1OCCc2ccccc21 (stereo not drawn) | 3.75%
36 | C[N+](C)(N)CCS(N)(=O)=O | 5.6%
37 | CCCCCCCCCCCCCCCCCN(C)C(=O)OCC | -55.5%
38 | CN1N(c2ccccc2)C(=O)C2=NC=C(C(=O)c3ccccc3)C(=N)C21C (stereo not drawn) | 22.1%

Test: NCI Yeast Anticancer Drug Screen. Data for the cln2 rad14 strain (AID 165);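 further: 0% = growth equal to vehicle treated cultures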
Conditions: S. cerevisiae cln2 rad14 strain, at 50.0 µM, hits give high values
Outline: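 Yeast carrying cln2 and rad14 alterations (cell cycle control and DNA damage repair) were exposed to compounds. Growth inhibition was measured against vehicle-treated controls.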

Row | Structure (SMILES) | growth inhibition
39 | COc1cc(C(=O)C/C(CCC(=O)Nc2ccc(Cl)cc2Cl)=N/NC(=O)C(N)=O)ccc1O | 22.4%
40 | CC(CO)N1CCCCCC1 (stereo not drawn) | -17.7%
41 | CCC(COCC(CC)C(=O)O)C(=O)O (stereo not drawn) | 19.1%
42 | CCOC(=O)c1c(C)[nH]c(=S)c(C#N)c1-c1ccc(Cl)cc1 | 4.55%
43 | CCSc1ccc(N=[N+]([O-])c2ccc(SCC)c(Cl)c2)cc1Cl | -17.1%
44 | COc1ccc(Oc2nc(=O)n3ccccc3n2)cc1 | -12.6%
45 | Nc1[nH]c(=S)nc2snnc12 | 11.2%
46 | O=C1CS(=O)(=O)CN1c1ccc(Cl)c(Cl)c1 | 6%
47 | O=C(N=Nc1c(O)[nH]c2ccccc12)C(=O)N=Nc1c(O)[nH]c2ccccc12 | -1.1%
48 | CC(C)OP(=O)(OC(C)C)c1ccc2c(c1)OCCOCCOCCOCCO2 | 4.2%
49 | O=C1c2ccsc2C(=O)c2sc(CO)cc21 | 91.8% (active)
50 | C=C(C)[C@@H]1CC=C(CO)CC1 | 22.1%
51 | CN(C=O)C(C(=O)Nc1cccc2c(OC(=O)C(N(C)C=O)(N(C)C=O)N(C)C=O)c(N=Nc3ccc(S(=O)(=O)Nc4nccs4)cc3)cc(N=Nc3ccc(S(=O)(=O)Nc4nccs4)cc3)c12)(N(C)C=O)N(C)C=O (tested in a mixture with another compound) | -6.5%
52 | O=[N+]([O-])c1cccc(C=NC23CC4CC(CC(C4)C2)C3)c1 | 28.7%
53 | FC(F)(F)c1nc(Nc2ccccc2)c2[nH]cnc2n1 | -20.9%
54 | CC(=O)Cc1nc(N)nc(Nc2ccc(Cl)c(Cl)c2)n1 | -11.3%
55 | CN(C)S(=O)(=O)c1ccc(NC(=O)OC(C)(c2ccccc2)C2CCCCC2)cc1 (stereo not drawn) | 7.75%
56 | O=C(Nc1ccccc1)Sc1nc2ccccc2s1 | 13.7%
57 | COc1ccc2cc(C(=O)c3ccccc3)c(=O)oc2c1 | 11.1%
58 | CCCCCP(=O)(CCC(C)C)CC(C)C (stereo not drawn) | 28.9%

Row | Structure (SMILES) | growth inhibition
59 | CCOC(=O)c1cc2c([N+](=O)[O-])cccc2[nH]1 | -35.5%
60 | N#CC(c1ccccc1)C1CCN(Cc2ccccc2)CC1 (stereo not drawn) | 47.8%
61 | Cc1ccc(NC(=O)c2ccc(Cl)cc2)cc1 | 3.3%
62 | OC1CNC(=S)NC1 | -22.2%
63 | O=C(NCCN1CCOCC1)c1ccc(I)cc1 | 38.4%
64 | CCCCCCCCC(=O)O (tested in a mixture with another compound) | 12.7%
65 | CCCCCNC(=O)C(C)O (stereo not drawn) | -30.5%
66 | CC(C)=C1CCC(CN2CCOCC2)C1=O (stereo not drawn) | 19.6%
67 | CC[N+](CC)(CC)Cc1cc2ccccc2n1C(=O)OC | -1.4%
68 | O=C(O)C1C2C=CC(O2)C1C(=O)NCc1ccncc1 (stereo not drawn) | -30.1%
69 | N#CC1(c2nc3ccccc3o2)C(=O)C(=O)N(C2C3CC4CC(C3)CC2C4)C(=O)C1=O (stereo not drawn) | 16.2%
70 | c1ccc2c(c1)ccc1c2ccc2c1cc1ccccn12 | -14.7%
71 | NC(=O)N/N=C/c1cccc2ccccc12 | 6.35%
72 | O/N=C1/CCCCc2ccccc21 | -29.7%
73 | COC(=O)/C=C(/C(=O)OC)C1(C)c2cc(C(=O)OC)c(C(=O)OC)c(N)c2C(=N)N1c1ccccc1 (stereo not drawn) | -12.4%
74 | CN(C)CC1OCCc2ccccc21 (stereo not drawn) | 0.6%
75 | O=C1CCC(=O)N1Cc1ccccc1N=[N+]([O-])c1ccccc1CN1C(=O)CCC1=O | -0.55%
76 | C[N+](C)(N)CCS(N)(=O)=O | -22.4%
77 | CCCCCCCCCCCCCCCCCN(C)C(=O)OCC | -114%
78 | CN1N(c2ccccc2)C(=O)C2=NC=C(C(=O)c3ccccc3)C(=N)C21C (stereo not drawn) | 19.9%

Source: PubChem BioAssay (NCI)
